These sequences were tested against TPPP3 (assay: pooled miR-30 sensor sort-seq; sequence = guide strand). Conditions: shRNA.

Going from ACTGTCGTCCAGGATGTCCTGC to TTGCCATTCATCTCTTGCCCAC, the sensor-assay potency score (higher = more potent) falls from -0.739 to -1.13.

For TTGTAGGCGCTCACGTAGCCAC, the sensor-assay potency score (higher = more potent) was -1.01.

What follows are sequences tested against TPRX1 in the same assay as above. Conditions: shRNA.

First: TGAACCACACCTGCAGCTGTTG
Second: TTGGAGCTGGGACTGAGCCTGA
The sensor-assay potency score (higher = more potent) of the first is higher: -0.826 for the first, -0.894 for the second.

First: TAGAGTCATCCCCTTCTTGGTA
Second: TTTCATTCACAGAGCCACCCTC
The sensor-assay potency score (higher = more potent) of the first is lower: -0.907 for the first, -0.302 for the second.

Going from TCGGGCTTGGGATCTGAGCTGG to TTGCCCATAGAGTCATCCCCTT, the sensor-assay potency score (higher = more potent) falls from -0.605 to -0.764.

First: TAGGGGTAGGAGCAGCTCTGTG
Second: TTCTTGGTACTGAGAGGTCATG
The sensor-assay potency score (higher = more potent) of the first is lower: -1.84 for the first, -1.73 for the second.

First: TTCATTCACAGAGCCACCCTCC
Second: TGAAGTGAGGGAATAACTGGGT
The sensor-assay potency score (higher = more potent) of the first is lower: -0.83 for the first, 0.243 for the second.

First: TGGTGGAGGCTGCAGATCGTGG
Second: TTGAACCACACCTGCAGCTGTT
The sensor-assay potency score (higher = more potent) of the first is lower: -1.98 for the first, -0.741 for the second.

What follows are sequences tested against TRAFD1 in the same assay as above. Conditions: shRNA.

Compared with TAACTGGTTACTTGCAGCCTGT, TTCCTGCTTAGTATCATCCAGG is higher in sensor-assay potency score (higher = more potent): -0.902 for the first, -0.814 for the second.

First: TTGCAGTTGTCACACAGTCGAG
Second: TTCTATTGTGGAAAACATCTGA
The sensor-assay potency score (higher = more potent) of the first is lower: -1.47 for the first, 0.311 for the second.

Compared with TTTGCCTTTGCAGTTCTGCTGC, TTTATGTCACTGAGAGACCTGG is lower in sensor-assay potency score (higher = more potent): 0.136 for the first, -0.674 for the second.

First: TTGCACTCTCTTCACCACCCTC
Second: TTATTCTGAATTGAAACCTGGG
The sensor-assay potency score (higher = more potent) of the first is lower: -0.942 for the first, 0.55 for the second.

Going from TTCTTCAAACAGATTATTCTGA to TTGGTTGGTAGTTCTATTGTGG, the sensor-assay potency score (higher = more potent) falls from 0.585 to -0.193.

For TGCAGTTGTCACACAGTCGAGT, the sensor-assay potency score (higher = more potent) was -0.879.

These sequences were tested against TRAPPC2L in the same assay as above. Conditions: shRNA.

Compared with TTGTGTAGCTTCCGGAACATGC, TTGGAGTTGGTGACGTAGCCGT is higher in sensor-assay potency score (higher = more potent): -0.801 for the first, -0.459 for the second.

Compared with TTCGTTGTCTCGAAGGGCTGTG, TTGCACATCACGTCTGTGTAGG is lower in sensor-assay potency score (higher = more potent): 0.76 for the first, 0.239 for the second.

Compared with TTTCGTTGTCTCGAAGGGCTGT, TAGTTGAGAGAACATGCACAGC is lower in sensor-assay potency score (higher = more potent): 0.949 for the first, -1.15 for the second.

Compared with TACCTTGTAGTCCTCCGTGGGG, TTCAGCTCGTTCTCCGTAGGGG is higher in sensor-assay potency score (higher = more potent): -0.92 for the first, 0.103 for the second.

First: TATACCTTGTAGTCCTCCGTGG
Second: TTGAGAGAACATGCACAGCTGC
The sensor-assay potency score (higher = more potent) of the first is higher: 0.16 for the first, -0.482 for the second.

Compared with TGTAGCTTCCGGAACATGCTGC, TGTGTAGGAGTTGTGTAGCTTC is higher in sensor-assay potency score (higher = more potent): 0.0954 for the first, 0.492 for the second.
